# In PubChem BioAssay (EPA / NIEHS):
# Several values for one entry are separate records, joined by “and”; a condition that tells them apart may be missing. Equal values may be shown once. Results filed as inconclusive are left out. Activity calls are given as the source filed them. The calls were made as follows, unless noted: active = hit-call score of the fitted dose curve at least 0.9, where 1 is the maximum; inactive = score below 0.9.
# Legend:
# [1] = IUF_NPC2-5_cell_number_120hr: Cell Number Assessment at 120 hours in the Leibniz Research Institute for Environmental Medicine (IUF) Neural Progenitor Cell Migration and Differentiation Assay (NPC2-5) (AID 2284308);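 also: count of Hoechst-stained nuclei in migration zone around plated human neural progenitor spheres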
# In short: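 Primary human fetal neural progenitor spheres (GW 16-19, 0.3 mm) plated on poly-D-lysine/laminin in N2 differentiation medium, exposed from day 0 for 120 h with half-medium refresh at day 3; Hoechst-positive nuclei counted in migration area versus DMSO control.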
# [2] = IUF_NPC2-5_viability_120hr: Viability Assessment at 120 hours in the Leibniz Research Institute for Environmental Medicine (IUF) Neural Progenitor Cell Migration and Differentiation Assay (NPC2-5) (AID 2284312)
# In short: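 Human fetal neural progenitor spheres (0.3 mm) plated on poly-D-lysine/laminin in N2 differentiation medium, exposed 120 h with half-medium refresh at day 3. Viability by alamar blue resazurin fluorescence; 7 concentrations, DMSO max 0.1%.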
# [3] = CCTE_Mundy_HCI_iCellGluta_NOG_NeuriteLength: CCTE's Neurite Outgrowth Assay in iCellGluta cells for Neurite Length, Mundy Lab (AID 2284318; active = hit-call score of the fitted dose curve at least 0.9, where 1 is the maximum)
# In short: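 Automated high-content imaging of betaIII-tubulin (Alexa Fluor-488) and Hoechst-stained cells gave neurite length, normalized to the DMSO baseline.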
# [4] = VALA_TUBHUV_Agonist_CellCount: Viability Assessment in the VALA Sciences human Umbilical Vein Endothelial Tubule Formation (TUBHUV) Agonism Assay (AID 2284309; active = hit-call score of the fitted dose curve at least 0.9, where 1 is the maximum)
# In short: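 HUVEC co-cultured 1:3 with HDF for 3 days in 10 ng/ml VEGF, then compounds added in VEGF medium for a further 3 days (72 h). Nuclear-stain/CD31 imaging cell count. Positive-direction fit versus 0.1% DMSO vehicle.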
# [5] = VALA_MIGHUV2_WoundArea: VALA Sciences human Umbilical Vein Endothelial Cell Migration (MIGHUV) Assay, Area of Scratch Wound after Recovery (AID 2284316; active = hit-call score of the fitted dose curve at least 0.9, where 1 is the maximum)
# Method: VALA_MIGHUV2_BCatenin is a cell-based, multiplexed assay that uses umbilical vein-derived endothelial cells (HUVEC). Measurements were taken 24 hours after chemical dosing in a 96-well plate.VALA_MIGHUV2_WoundArea is the one of two assay components measured from the VALA_MIGHUV2 assay. It is designed to make measurements of endothelial migration, a form of morphology reporter, as detected with fluorescence intensity signals by HCS Fluorescent Imaging technology. Data from the assay component VALA_MIGHUV2_WoundArea was analyzed at the endpoint, VALA_MIGHUV2_WoundArea, in the positive analysis fitting direction relative to DMSO as the negative control and baseline of activity. Using a type of morphology reporter, gain-of-signal activity can be used to understand developmental effects. To generalize the intended target to other relatable targets, this assay endpoint is annotated to the neurodevelopment intended target family, where the subfamily is migration.
# Cells were seeded on 384-well microplates (day-0) at a density of 9000 cells per well for detection of wound area recovery or 4000 cells per well for detection of beta-catenin (CTNB) immunoreactivity and incubated in Endothelial Cell Growth Medium (CAI, San Diego; catalog 211-500). After 24 hours of culture, the HUVEC plates were scratched using a custom scratch head with the Bravo liquid handling system. This created a 'wound' area without cells in each well. Test chemical was added within 30 min, each tested in 3-replicates across a 6-point concentration response (0.1 % DMSO vehicle control). 'ScratchOnly' Plates were incubated for a 24 h 'wound recovery' period and then fixed with 4% paraformaldehyde. Hoechst dye was used to visualize cell nuclei in the wound area, and CTNB immunofluorescence for visualizing CTNB-positive nuclei (beta-Catenin (L54E2) Mouse mAb (IF Preferred) 2677; Cell Signaling Technology, Danvers, MA). […]
# [6] = system: IYD (gene 389434); experiment: CCTE_GLTED_hIYD: CCTE's human Iodotyrosine Deiodinase (xIYD) Inhibition Assay, Great Lakes Toxicology and Ecology Division (GLTED) Lab (AID 2284317; active = hit-call score of the fitted dose curve at least 0.9, where 1 is the maximum;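 also: cell-free human IYD enzyme made in baculovirus insect cells; iodide freed from monoiodotyrosine measured by cerium arsenite color change at 420 nm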)
# In short: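 hIYD: baculovirus-expressed human IYD deiodinated monoiodotyrosine for 3 h with test chemical; free iodide was measured by Sandell-Kolthoff absorbance at 420 nm and normalized to MNT and DMSO/NaOH controls.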
structure (smiles),measurement,setting,value
CSC1=N[C@@](C)(c2ccccc2)C(=O)N1Nc1ccccc1,outcome,[1],inactive
same,outcome,[2],inactive
same,outcome,[3],inactive
CN(C)[C@@H]1C(=O)C(C(N)=O)=C(O)[C@@]2(O)C(=O)C3=C(O)c4c(O)cccc4[C@@](C)(O)[C@H]3[C@H](O)[C@@H]12,AC50,[1],72.5 µM (active)
same,outcome,[4],inactive
same,outcome,[2],inactive
same,AC50,[5],50 µM (active)
same,AC50,[3],24.6 µM (active)
CCOP(=S)(OCC)Oc1cc(C)nc(C(C)C)n1,outcome,[1],inactive
same,outcome,[2],inactive
CN1COCN(Cc2cnc(Cl)s2)C1=N[N+](=O)[O-],outcome,[1],inactive
same,outcome,[2],inactive
same,outcome,[3],inactive
CC(C)N(C(=O)SCC(Cl)=C(Cl)Cl)C(C)C,outcome,[1],inactive
same,outcome,[2],inactive
same,AC50,[3],20.2 µM (active)
CCOP(=O)(OCC)Oc1cc(C)nc(C(C)C)n1,outcome,[1],inactive
same,outcome,[2],inactive
same,outcome,[6],inactive
same,outcome,[3],inactive
CC(=NC#N)N(C)Cc1ccc(Cl)nc1,outcome,[1],inactive
same,outcome,[2],inactive
CCOC(=O)CC(SP(=O)(OC)OC)C(=O)OCC (stereo unspecified),outcome,[1],inactive
same,outcome,[2],inactive
CC(C)[C@H](C(=O)O[C@H](C#N)c1cccc(Oc2ccccc2)c1)c1ccc(Cl)cc1,outcome,[6],inactive
CCCSP(=O)(OCC)SCCC,outcome,[1],inactive
same,outcome,[2],inactive
same,outcome,[3],inactive
CC[C@H](C)[C@H]1O[C@]2(C=C[C@@H]1C)C[C@@H]1C[C@@H](C/C=C(\C)[C@@H](O[C@H]3C[C@H](OC)[C@@H](O[C@H]4C[C@H](OC)[C@@H](NC)[C@H](C)O4)[C@H](C)O3)[C@@H](C)/C=C/C=C3\CO[C@@H]4[C@H](O)C(C)=C[C@@H](C(=O)O1)[C@]34O)O2,AC50,[1],836 nM (active) and 2 µM (active)
same,AC50,[2],1.14 µM (active) and 2.1 µM (active)
same,AC50,[3],0.811 µM (active)
